NadD block: NadD (S. aureus) enzyme inhibition; 360,000 tested, 0.78% active; AID 602399; inhibition, % at 20 µM; purified NadD enzyme, colorimetric absorbance read-out; in the data active means inhibition above about 26%
MsrA inhibitor: inhibits bovine methionine sulfoxide reductase A; 360,000 tested, 0.75% active; AID 651718; inhibition, % at 15.5 µM; purified bovine MsrA, absorbance read-out; in the data active means inhibition above about 4.5%
rCAG binder: molecules binding r(CAG) RNA repeats. r(CAG) RNA repeat, TO-PRO-1 dye displacement fluorescence. inhibition, % at 3 µM. 370,000 tested, 1.3% active;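 active means inhibition above the plate cutoff, the mean of all test compounds on that plate plus 3 SD, cut at about 35% in these data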;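 further: higher means more dye released from RNA so lower well fluorescence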
MsrA act: activators of bovine methionine sulfoxide reductase A; AID 602163; activation, % at 10.6 µM; purified bovine MsrA, absorbance read-out; 360,000 tested, 0.3% active; in the data active means activation above about 7.5%
A number is an active result; 0 = inactive; - = no result shown. In the library only some 2.7% were active in any assay of this set; here they are far more common.

SMILES	NadD block	MsrA inhibitor	rCAG binder	MsrA act
Cc1cc(-c2n[nH]c(=S)n2/N=C/c2ccc(Br)s2)n[nH]1	0	0	0	0
O=C(O)CN1C(=O)/C(=C2\C(=O)N(Cc3ccccc3Cl)c3ccccc32)SC1=S	26	0	0	0
O=C(CN1CCN(S(=O)(=O)c2ccc(F)cc2)CC1)Nc1ccnn1C1CCCC1	0	0	0	0
COC(=O)[C@H]1C[C@@]2(N3CCCC3)c3ccccc3N[C@H]2N1S(C)(=O)=O	-	-	0	-
O=C(/C=C/c1c(Cl)cccc1Cl)NCCc1ccccc1	0	0	0	8.0
Cn1c2ccccc2c2cc(/C=N/NC(=O)c3ccc(O)cc3O)ccc21	40	-	-	0
Cc1ccc2nc(/C(C#N)=C\c3cc(C)n(-c4cccc([N+](=O)[O-])c4)c3C)[nH]c2c1	29.4	0	0	0
CCN=C1S/C(=C\c2ccc(-c3cccc(C(=O)O)c3)o2)C(=O)N1CC	0	-	-	0
O=C(N/N=C/c1cc(Br)cc(Br)c1O)c1cccc(N2CCCC2=O)c1	33	0	0	0
CCn1c(C(=O)O)c(CC(=O)Nc2ccccc2F)c2ccccc21	0	0	0	0
CCCSc1nnc(NC(=O)c2ccco2)s1	0	0	0	0
CCN=C1S/C(=C/c2ccc(-c3ccc(Cl)cc3C(=O)O)o2)C(=O)N1CC	0	0	55.4	0
O=C(CP(=O)(c1ccccc1)c1ccccc1)N/N=C/c1cc(Br)cc(Br)c1O	44	0	0	0
CCOC(=O)N1CCN(C(=O)C[C@H]2C[C@@]3(C(=O)OC)C(=C[C@H](COCc4ccccc4)O[C@@H]3C)N(Cc3ccc(Cl)cc3Cl)C2=O)CC1	-	-	0	-
COc1cccc2cc(-c3cc(=O)oc4ccc(OCC(C)=O)cc34)oc12	0	9.5	0	0
CN(C)S(=O)(=O)c1cccc(C(=O)N/N=C\c2ccccc2)c1	-	-	0	-
COc1ccccc1/C=C1\S/C(=N/NC(=O)c2cccc(Br)c2)NC1=O	37.6	0	0	0
CC(C)Sc1nc(C(F)(F)F)cc(=O)n1-c1ccccc1	0	0	0	14
N#Cc1ccsc1NC(=O)CSc1nncs1	0	0	0	0
FC(F)(F)c1ccccc1Cc1c(-c2ccco2)nc2ccc(Cl)cn12	0	0	0	0
COc1cc(/C=N/NC(=O)c2ccc(CN3c4cccc5cccc(c45)S3(=O)=O)cc2)cc(OC)c1O	0	4.6	0	0
COc1ccc(C(c2c(C)n(C)n(-c3ccccc3)c2=O)c2c(C)n(C)n(-c3ccccc3)c2=O)c(OC)c1OC	0	0	0	0
Cc1[nH]n(C(N)=S)c(=O)c1N=Nc1cc(-c2ccc(Br)cc2)[nH]n1	42.6	0	0	0
CCc1nc2c(OCc3ccccc3C)cccn2c1N(C)C(=O)c1ccco1	0	0	0	0
COc1ccc(C(=O)Nc2ccc(S(=O)(=O)Nc3nccc(C)n3)cc2)cc1	0	0	0	0
SMILES	NadD block	MsrA inhibitor	rCAG binder	MsrA act
Cc1ccc(/C=N/NC(=O)c2ccc(OC3CCCC3)cc2)o1	0	4.6	0	0
O=C(O)CCCN1C(=O)/C(=C\c2ccco2)SC1=S	0	0	0	0
O=C(c1ccccc1NS(=O)(=O)c1ccc([N+](=O)[O-])cc1[N+](=O)[O-])N1O[C@@H]2C=C[C@H]1C2	0	7.2	35	0
CCC(Sc1nc(-c2ccccc2)c(C#N)c(=O)[nH]1)C(=O)Nc1cc(C)on1 (centres undefined)	0	0	50	0
Cc1ccccc1CSCC(=O)NNC(=S)NCC1CCCO1 (centres undefined)	0	0	0	0
Nc1nnc(CC(=O)N/N=C/c2cc([N+](=O)[O-])cc(Br)c2O)s1	0	0	59.0	0
Cc1ccc(S(=O)(=O)N2[C@@H](c3ccccc3F)C(C(=O)O)=CC[C@H]2c2cccc(Cl)c2)cc1	0	0	0	0
N#CC1=C(SCC(=O)Nc2cccc3cccnc23)NC(=O)C(C#N)C12CCCCC2 (centres undefined)	0	0	48	0
O=[N+]([O-])c1ccc(NCCCN2CCC(C(O)(c3ccccc3)c3ccccc3)CC2)cc1	-	-	0	-
CCOC(=O)COc1ccc(Br)cc1/C=C/c1[nH]c(=O)[nH]c(=O)c1[N+](=O)[O-]	0	0	77.1	0
NC1=NC(c2cn[nH]c2-c2ccc(F)cc2)n2c(nc3ccccc32)N1 (centres undefined)	-	0	0	-
O=C(COC(=O)c1ccc(Cl)nc1)Nc1ccc2c(c1)OCO2	0	0	0	0
CCN(Cc1ccc2c(c1)OCO2)C(=O)CSc1nc(C)nc2sc(C)c(C)c12	0	0	0	0
Cc1ccc2nc(NC(=O)c3cccc(-c4cc5ccccc5oc4=O)c3)sc2c1	-	0	0	-
COc1cccc(NC(=O)Cn2c(CCC(=O)O)ccc2-c2ccc(C)cc2)c1	0	0	0	0
Cc1c(N=Cc2nc3ccccc3n2C)c(=O)n(-c2ccccc2)n1C	0	5.1	0	0
CC1(C(=O)NS(=O)(=O)c2ccccc2)CCN1C(=O)Cc1ccccc1 (centres undefined)	0	0	0	0
COc1cc(NCCCC(C)N)c2ncccc2c1 (centres undefined)	0	0	0	12
Cn1c(=O)c2ncn(C)c2n(C)c1=O	0	0	0	0
CCCCNC(=O)c1ccc(Cc2cn(C)c3ccccc23)nc1	0	0	0	0
COc1ccc(/C=C2/SC(=S)N(CCC(=O)O)C2=O)cc1	0	0	0	0
c1ccc(-[n+]2nc(Nc3cccc4ccccc34)sc2-c2c3ccccc3cc3ccccc23)cc1	42	-	-	0
CC(C(=O)NC(C)(C)C)N(C(=O)CS(=O)CC(=O)Nc1ccc(F)cc1)c1ccccc1F (centres undefined)	0	0	0	0
Cc1c(NS(=O)(=O)c2ccc3c(c2)NC(=O)CC(=O)N3)cccc1[N+](=O)[O-]	0	0	0	0
CCOc1ccc(N2C(=O)CC(NNc3nc4ccccc4s3)C2=O)cc1 (centres undefined)	0	0	0	0
SMILES	NadD block	MsrA inhibitor	rCAG binder	MsrA act
CCn1c(C(=O)O)c(CC(=O)Nc2cccc(C(F)(F)F)c2)c2ccccc21	0	0	35	0
COc1cc(C2CC(=O)c3c(ccc4ccccc34)N2)ccc1O (centres undefined)	0	0	0	0
COc1ccc(C=NNC(=S)NN=Cc2ccc(OC)c(OC)c2)cc1OC	0	5.7	0	0
Cc1ccc(/C=C2\CCC3=C2OC(N)=C(C#N)C3c2ccc(C)cc2)cc1 (centres undefined)	45.5	-	-	0
CCN(CC)c1nc(N)c([N+](=O)[O-])c(NCCO)n1	0	4.7	0	0
Nc1nnc(/C=C/c2ccccc2Cl)s1	0	0	0	0
CCOC(=O)N1CCN(S(=O)(=O)c2ccc3c4c(cccc24)C(=O)N3)CC1	0	0	0	0
CC(C)(C)c1ccc(OCc2ccc(C(=O)N/N=C/c3ccc(O)c(O)c3)cc2)cc1	72	0	0	0
O=C(/C=C/c1cc[n+](CC(=O)c2ccc3cccc4c3c2CC4)cc1)c1ccc2cccc3c2c1CC3	83	-	-	0

Source: PubChem BioAssay
